BJeLR viability: kills HRASV12-expressing BJeLR cells; BJeLR (HRASV12) viability, CellTiter-Glo ATP luminescence, 48 h; inhibition, % (test concentration not listed); 0.17% of 300,000 active; in the data active = inhibition above about 50%
PrP UTR inh: suppresses PrP 5' UTR mRNA reporter expression; cell-based PrP 5' UTR mRNA reporter, plate reader; inhibition, % (no concentration beside the values); 0.35% of 340,000 active; AID 488862; in the data active = inhibition above about 52%
SSB-PriA inh: blocks PriA binding to SSB C-terminal tail; AlphaScreen SSBct-PriA binding, biotinylated peptide; inhibition, % at 33 µM; 0.6% of 430,000 active; in the data active = inhibition mostly above about 37%, no sharp cut-off; inactive = mostly below about 20%
3CLpro inhibitor: SARS-CoV 3CLpro protease inhibition | recombinant SARS-CoV 3CLpro, quenched FRET peptide cleavage | AID 1706 | 0.14% of 290,000 active | inhibition, % at 6 µM | P0C6X7; in the data active = inhibition above about 12%
PrPC TRFRET: cell surface PrPC inhibition, primary TR-FRET screen; P04156; TR-FRET read-out; inhibition, % at 13.8 µM; 0.43% of 370,000 active; in the data active = inhibition above about 24%
Numbers stand for hits; n = inactive; x = no result given; ! = not active in a repeat. Only some compounds are listed: those with a hit (about 1.2% of all), similar ones and a draw of the others.

SMILES	BJeLR viability	PrP UTR inh	SSB-PriA inh	3CLpro inhibitor	PrPC TRFRET
CCn1cc(CN2CCC(C(=O)Nc3cccc(-c4cccc(F)c4)c3)CC2)cn1	n	n	39	n	n
NS(=O)(=O)c1ccc(O)c(N2C(=O)c3cccc4c(C(=O)c5ccccc5)ccc(c34)C2=O)c1	x	x	46	n	x
O=c1c2c(cnn2-c2ccc(F)cc2)c(C2CC2)nn1Cc1cccc(F)c1	x	x	n	x	x
Cn1nnnc1SCc1ccc(O)c2ncccc12	x	x	124	x	x
Cn1c(=O)oc2ccc(S(=O)(=O)NCCSC3CCOCC3)cc21	x	x	n	x	x
Nc1ccc(N=Nc2ccccc2O)c(N)c1	n	x	68	x	n
Cc1ccc(OCCCC(=O)Nc2ccc3c(c2)OCO3)c(C)c1	x	x	36	x	x
COC(=O)c1c(C)[nH]c(C(=O)CSc2nc(C)nc3sc(-c4ccccc4)cc23)c1C	x	x	n	x	x
O=C(CSc1nc(-c2ccccc2)cs1)Nc1nccs1	n	n	n	n	n
CNc1nn(CC(=O)Nc2ccc3c(c2)OCCO3)c(N)c1-c1nc(-c2ccc(C)cc2)no1	x	x	n	x	x
O=C(NC(=S)N1CCN(c2ccc(Cl)cc2[N+](=O)[O-])CC1)c1ccco1	n	n	n	n	n
COC(=O)c1ccc(N2CCc3ccccc32)c([N+](=O)[O-])c1	n	n	52.0	n	n
CCOc1ccc(CC(=O)Nc2nc3c(s2)C(=O)CC(C)(C)C3)cc1	x	x	n	x	x
O=C(CCl)Nc1cccnc1	x	x	n	x	x
O=C(NCCN1CCN(C(=O)c2cc3ccccc3oc2=O)CC1)c1cc2ccccc2oc1=O	n	n	94	n	n
Cc1ccc(C2CC(=O)Nc3c2ccc2ccccc32)cc1[N+](=O)[O-] (stereo not given)	n	n	42	n	n
O=[N+]([O-])c1ccc(N2CCCNCC2)c2ncccc12	n	n	n	n	n
O=C(NC(=S)Nc1ccccc1N1CCCC1)c1ccccc1[N+](=O)[O-]	n	n	57	n	n
O=C(COc1ccc([N+](=O)[O-])cc1)Nc1ccc(C(=O)NCc2cccnc2)cc1	62.9	n	n	n	n
C1CN2CN3CCN(CN1C3)C2	x	x	80	x	x
CCSc1ccc2c(c1)N(CCCN1CCN(C)CC1)c1ccccc1S2	x	n	43	x	n
O=C(Nc1nc(-c2ccccn2)cs1)C1CC1	n	n	104.2	n	n
COc1ccccc1C=Nn1c(N)c(C(=O)NC2CCCCC2)c2nc3ccccc3nc21	x	x	n	x	x
O=[N+]([O-])c1ccc(-[n+]2nc(-c3ccccc3)nn2-c2ccc(I)cc2)cc1	x	x	155.0	x	x
COc1cc(NC(=O)CSc2ccc(-c3ccccn3)nn2)cc(OC)c1	n	n	78	n	n
SMILES	BJeLR viability	PrP UTR inh	SSB-PriA inh	3CLpro inhibitor	PrPC TRFRET
CCOC(=O)CNC(=O)CSc1ncnc2ccccc12	x	x	n	x	x
O=C(NCc1ccc(F)cc1)N(CCc1cccs1)Cc1ccco1	x	x	n	x	x
O=C(Nc1nc(-c2ccc(Cl)s2)cs1)c1ccc(S(=O)(=O)N2CCc3ccccc32)cc1	x	x	n	x	x
COc1ccc(NN=C(C(N)=O)C2=NC(C)(C)Cc3ccccc32)cc1	x	x	78	x	x
CC(=O)Nc1ccc(Nc2nc(-c3ccccn3)cs2)cc1	x	x	90	x	x
O=C(C[n+]1ccccc1)N/N=C/c1cc(Br)cc(Br)c1O	n	x	x	n	x
CCOC(=O)c1[nH]c(C)c(C(=O)N2CCc3ccccc32)c1C	52	n	n	n	n
N#Cc1ccc(-c2cccs2)nc1SCc1cccnc1	51.4	x	n	n	n
N#Cc1c(N2CCCC(O)C2)nc(N)c2c(N)nc3c(c12)CC(=O)N3C12CC3CC(CC(C3)C1)C2 (stereo not given)	n	n	63	n	n
CN(C)c1ccc(CNCCC(Cc2ccccc2)c2ccco2)cc1 (stereo not given)	n	n	57.1	n	n
O=C1c2ccccc2C(=O)N1CCCCN(C(=O)c1cccc([N+](=O)[O-])c1)c1ccc(Cl)cc1	n	n	n	n	n
COc1ccc(OC)c(Nc2nc(CC(=O)NCc3ccccc3OC)cs2)c1	x	x	17	x	x
Cn1cc(NC(=O)Nc2ccc(OC(F)(F)F)cc2)c2ccccc21	x	x	n	x	x
Nc1nc(F)nc2c1ncn2[C@@H]1O[C@H](CO)[C@@H](O)[C@@H]1O	n	n	n	n	n
COc1cccc(CSc2nc3ccccc3cc2C=O)c1	58	n	n	n	n
O=C(COc1ccccc1F)NC1CCC(Oc2ncccn2)CC1 (stereo not given)	x	x	n	x	x
COc1ccc(S(=O)(=O)c2cnc3ccc(F)cc3c2Nc2ccc(C)c(C)c2)cc1	x	x	n	x	x
O=S(=O)(c1ccc(Cl)cc1)c1snnc1-c1ccccc1	96.1	n	n	n	n
Cc1ccc(NC(=O)NCCn2ncccc2=O)c(C)c1	x	x	n	x	x
Cc1ccc(OCCOC[C@@H](O)CN2CCN(CCN3C(=O)c4cccc5cccc(c45)C3=O)CC2)cc1C	x	x	36	x	x
O=C(Nc1ccc(C(=O)Nc2nc(-c3ccccn3)cs2)cc1)NC1CC1	x	x	92.9	x	x
O=C(CN1CCN(c2nccn2-c2ccccc2F)CC1)N1CCc2ccccc21	x	x	44	x	x
N#CC1=C(N)Oc2cc(N)ccc2C1c1cccc(Br)c1 (stereo not given)	56	n	n	n	n
CN(C)c1cccc(NC(=O)CCc2ccccc2)c1	n	n	53.6	n	n
Cc1cc2ncn(CC3CCN(C(=O)COc4ccc(F)cc4)CC3)c2cc1C	x	x	n	x	x
SMILES	BJeLR viability	PrP UTR inh	SSB-PriA inh	3CLpro inhibitor	PrPC TRFRET
O=c1c2ccccc2nc(/C=C/c2ccc([N+](=O)[O-])o2)n1-c1ccc(O)cc1	64	n	n	n	n
CC[N+]1=C(C)C(C)(C)c2cc(C)ccc21	n	n	52	n	n
Cc1ccc(C(=O)OCC(=O)c2cc(C)n(CC3CCCO3)c2C)cc1 (stereo not given)	n	n	n	n	n
N#CC(C#N)=C(N)/C(C#N)=C/c1cc(O)c(O)c(O)c1	x	n	n	x	61
COc1ccc(NC(=O)CSc2nccn2Cc2ccccc2)cc1	n	n	46	n	n
CC(=O)c1cccc(N=c2scc(-c3ccc(S(=O)(=O)N4CCOCC4)cc3)n2CCO)c1	n	n	n	n	24
Cc1noc(C(=O)NCc2ccccc2)c1Cl	n	n	104	n	n
COc1ccc(NC(=O)N2c3ccc(OC)cc3C(C)=CC2(C)C)cc1	n	n	54	n	n
Cc1ccc(N2CCCS2(=O)=O)cc1NC(=O)c1ccccc1C(F)(F)F	x	x	n	x	x
CCOC(=O)C1=CN(Cc2cccc(F)c2)S(=O)(=O)NC1c1cccc(OC)c1 (stereo not given)	x	n	47	x	n
Cc1cccc(-c2nc(CSc3nc4c(c(=O)[nH]3)CCC4)c(C)o2)c1	n	n	96.5	n	n
CCCCN(C)S(=O)(=O)c1ccc(C(=O)Nc2nnc(Cc3cccs3)o2)cc1	x	x	58	x	x
COc1ccc(CNC(=O)c2sc(=O)n(Cc3cc(Cl)ccc3OC)c2C)cc1	x	x	x	x	n
CCN1CCN(Cc2ccc(NC(=O)c3cc(NC(=O)c4cc(-c5ccc(OC)cc5)n[nH]4)cc(OC)c3)cc2C(F)(F)F)CC1	n	n	n	x	n
CN(C)c1ccc(C=NN2C(=S)SC(C)(C)C2N(O)C(=O)Nc2ccc([N+](=O)[O-])cc2)cc1 (stereo not given)	x	x	45.5	x	x
Cn1ccc(C(=O)Nc2nnc(-c3ccno3)o2)n1	x	x	n	x	x

Assay outcomes as filed in PubChem.
